The values that follow come from PubChem BioAssay (NCATS).

The target in assay [1] is Cytochrome P450 2C9 (Homo sapiens) (UniProt P11712). The experiment in a line: Cytochrome P450 family 2 subfamily C member 9 (CYP2C9) small molecule antagonists: luciferase biochemical (cell-free) qHTS assay (AID 1645842; active means well fitted curve in the direction sought with a large enough effect in the repeat runs; an effect the other way counts as inactive or inconclusive; further: nearly all actives have a fitted effect of over 55% in size; further: potency means the concentration at half of the fitted maximal effect). Put shortly:
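Luminescence, after 20 min with luciferin detection reagent, reflected CYP2C9 turnover during a 1 h NADPH-driven reaction at 37C. Enzyme-substrate mix contained 0.4% bovine serum albumin and was preincubated with compound 10 min at room temperature.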
(In general: qHTS replaces the single test concentration by a dilution series.)

The target of assay [2] is Cytochrome P450 2D6 (Homo sapiens) (UniProt P10635). Description: Cytochrome P450 family 2 subfamily D member 6 (CYP2D6) small molecule antagonists: luciferase biochemical (cell-free) qHTS assay (AID 1645840; active means well fitted curve in the direction sought with a large enough effect in the repeat runs; an effect the other way counts as inactive or inconclusive; further: nearly all actives have a fitted effect of over 55% in size; further: potency means the concentration at half of the fitted maximal effect). In outline:
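P450-Glo luminescent screen: recombinant CYP2D6 enzyme–proluciferin substrate mix preincubated with compound 10 min at room temperature, then NADPH regeneration added for 1 h at room temperature. Detection reagent added for 20 min; luciferin light read as relative luminescence units.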

The nature of assay [3]: Primary qHTS for inhibitors of nuclear receptor binding SET domain protein 2 (NSD2) in an isogenic RCH-ACV NSD2 p.E1099K mutant (9B) (AID 1645876). Further: nearly all actives have a fitted effect of over 70% in size. Further: potency means the concentration at half of the fitted maximal effect.
The nature of assay [4]: Primary qHTS for inhibitors of nuclear receptor binding SET domain protein 2 (NSD2) in an RCH-ACV wild type WT cells (2C) (AID 1645877). Further: nearly all actives have a fitted effect of over 70% in size. Further: potency means the concentration at half of the fitted maximal effect.
The next assay has as its target Papain (Carica papaya) (UniProt P00784). The experiment in a line: Primary qHTS assay for inhibitors of the protease papain (AID 1645873).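 Further: papain turnover of Z-FR-AMC read as the AMC fluorescence gain over 10 min; series mostly up to about 50 µM; on the % scale 0 is the no-effect control and ±100 the full control effect.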
Assay [5] addresses Rap guanine nucleotide exchange factor 3 (Homo sapiens) (UniProt O95398). Description: Confirmatory qHTS for agonist of cAMP-regulated guanine nucleotide exchange factor 3 (EPAC1) (AID 1645881).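 Further: EPAC1 catalysed release of BODIPY-GDP from Rap1B seen as fluorescence loss; 100% = effect of cAMP agonist control; nearly all actives have a fitted effect of over 75% in size.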
Assay [6] deals with Rap guanine nucleotide exchange factor 4 (Homo sapiens) (UniProt Q8WZA2). The experiment in a line: Confirmatory qHTS for agonist of cAMP-regulated guanine nucleotide exchange factor 4 (EPAC2) (AID 1645884).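 Further: nucleotide exchange releases bodipy-GDP from Rap1 and this lowers its fluorescence; on the % scale 0 is the no-effect control and ±100 the full control effect; nearly all actives have a fitted effect of over 65% in size.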
Rap guanine nucleotide exchange factor 4 (Homo sapiens), sequence (Q8WZA2 whole entry, looked up): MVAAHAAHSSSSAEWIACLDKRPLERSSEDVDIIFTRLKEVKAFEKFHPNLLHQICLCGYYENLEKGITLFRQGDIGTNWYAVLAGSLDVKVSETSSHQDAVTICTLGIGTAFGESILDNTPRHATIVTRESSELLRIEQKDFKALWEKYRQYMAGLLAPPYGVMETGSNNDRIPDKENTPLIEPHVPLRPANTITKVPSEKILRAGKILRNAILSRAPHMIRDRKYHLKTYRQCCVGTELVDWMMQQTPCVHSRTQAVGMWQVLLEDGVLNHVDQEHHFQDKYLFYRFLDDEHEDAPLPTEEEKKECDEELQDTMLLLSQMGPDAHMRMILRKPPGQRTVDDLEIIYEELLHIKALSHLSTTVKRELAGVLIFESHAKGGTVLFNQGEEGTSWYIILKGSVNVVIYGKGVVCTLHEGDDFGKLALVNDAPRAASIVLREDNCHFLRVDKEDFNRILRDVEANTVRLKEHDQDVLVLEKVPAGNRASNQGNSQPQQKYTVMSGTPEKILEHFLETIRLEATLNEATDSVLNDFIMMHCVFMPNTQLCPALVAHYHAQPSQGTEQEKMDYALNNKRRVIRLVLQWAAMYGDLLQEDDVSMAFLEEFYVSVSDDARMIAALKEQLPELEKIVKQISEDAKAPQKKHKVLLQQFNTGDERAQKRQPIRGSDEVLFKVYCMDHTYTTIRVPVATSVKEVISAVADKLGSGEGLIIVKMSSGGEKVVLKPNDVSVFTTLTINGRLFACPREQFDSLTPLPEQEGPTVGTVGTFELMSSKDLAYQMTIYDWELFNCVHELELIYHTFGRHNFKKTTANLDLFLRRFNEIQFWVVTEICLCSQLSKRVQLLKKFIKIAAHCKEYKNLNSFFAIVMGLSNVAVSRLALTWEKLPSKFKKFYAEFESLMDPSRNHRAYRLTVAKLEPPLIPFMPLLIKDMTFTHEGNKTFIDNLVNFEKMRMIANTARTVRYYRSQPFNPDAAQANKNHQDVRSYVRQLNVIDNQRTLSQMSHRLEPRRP
For assay [7] the target is unchanged. Description: Confirmatory qHTS for antagonist of cAMP-regulated guanine nucleotide exchange factor 4 (EPAC2) (AID 1645885). Further: nearly all actives have a fitted effect of over 25% in size. Further: potency means the concentration at half of the fitted maximal effect.
Assay [8] concerns the target Rap guanine nucleotide exchange factor 3 (Homo sapiens) (UniProt O95398). Description: Counterscreen qHTS for antagonist of cAMP-regulated guanine nucleotide exchange factor 3 (EPAC1) (AID 1645888).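 Further: fluorescence loss as bound BODIPY-GDP is released from Rap1B; % of control where 0% means no effect.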 Put shortly:
(§1)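 Rap1B–BODIPY-GDP (250 nM) with 50 uM GDP; compounds pin-transferred to 9.74 nM–152 uM final (activator) or from 7.32 nM upwards (inhibitor). Fluorescence Ex/Em 480/540 nm read at 5 and 30 min, then after adding cAMP or buffer, at room temperature.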
For orientation: The purpose of a counterscreen is to sort out artefacts and off-target activity.

The target is the same in assay [9]. Description: Counterscreen qHTS for agonist of cAMP-regulated guanine nucleotide exchange factor 3 (EPAC1) (AID 1645889). Further: % of control where 0% means no effect; nearly all actives have a fitted effect of over 40% in size. Put shortly:
as §1

The target of assay [10] is Cytochrome P450 3A4 (Homo sapiens) (UniProt P08684). Description: Cytochrome P450 family 3 subfamily A member 4 (CYP3A4) small molecule antagonists: luciferase qHTS assay (AID 1645841; active means well fitted curve in the direction sought with a large enough effect in the repeat runs; an effect the other way counts as inactive or inconclusive; further: nearly all actives have a fitted effect of over 45% in size). Put shortly: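 P450-Glo CYP3A4 enzyme with proluciferin substrate preincubated 10 min with compound at room temperature, then NADPH regeneration 1 h. Luciferin detection reagent added for 20 min; luminescence recorded. Ketoconazole positive control.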
Cytochrome P450 3A4 (Homo sapiens), sequence (P08684 whole entry, looked up): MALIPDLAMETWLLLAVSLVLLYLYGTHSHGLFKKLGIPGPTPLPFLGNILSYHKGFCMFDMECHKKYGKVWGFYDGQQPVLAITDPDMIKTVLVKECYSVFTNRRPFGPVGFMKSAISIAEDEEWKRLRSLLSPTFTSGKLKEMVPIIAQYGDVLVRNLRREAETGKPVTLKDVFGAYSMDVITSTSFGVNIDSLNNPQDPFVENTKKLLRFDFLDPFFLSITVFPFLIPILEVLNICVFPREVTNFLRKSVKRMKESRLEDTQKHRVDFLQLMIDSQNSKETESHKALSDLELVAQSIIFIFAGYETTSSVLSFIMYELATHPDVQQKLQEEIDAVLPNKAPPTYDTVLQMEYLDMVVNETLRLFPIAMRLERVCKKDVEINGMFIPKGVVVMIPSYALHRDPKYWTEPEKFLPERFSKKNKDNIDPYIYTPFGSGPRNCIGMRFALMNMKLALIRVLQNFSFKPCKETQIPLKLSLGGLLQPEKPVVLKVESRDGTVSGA

Assay [11] in a line: NCATS anti-infectives library activity on HEK293 viability as a counter-qHTS vs the C. elegans viability qHTS (AID 1745854). Further: on the % scale 0 is the no-effect control and ±100 the full control effect. Put shortly: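 Compounds were acoustically plated (several concentrations, 1:5, final up to 41.7 uM), then 1500 HEK293 cells added per well and incubated 24 hr at 37C, 5% CO2. CellTiter-Glo was added and luminescence read after 10 min.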
Assay [12] deals with Rap guanine nucleotide exchange factor 3 (Homo sapiens) (UniProt O95398). Description: Confirmatory qHTS for antagonist of cAMP-regulated guanine nucleotide exchange factor 3 (EPAC1) (AID 1645880).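 Further: plate controls were DMSO only for no effect and full effect of the ATA control for full effect; nearly all actives have a fitted effect of over 55% in size.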 Put shortly: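 Nucleotide exchange uses 100 nM EPAC1, 250 nM RAP1B-BODIPY-GDP and 50 uM GDP, with compounds in a concentration-titration series. After 5 min at room temperature, fluorescence (480 nm ex/540 nm em) is read every 5 min for 30 min. Data are normalized to control ATA and DMSO.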
Rap guanine nucleotide exchange factor 3 (Homo sapiens), sequence (O95398 whole entry, looked up): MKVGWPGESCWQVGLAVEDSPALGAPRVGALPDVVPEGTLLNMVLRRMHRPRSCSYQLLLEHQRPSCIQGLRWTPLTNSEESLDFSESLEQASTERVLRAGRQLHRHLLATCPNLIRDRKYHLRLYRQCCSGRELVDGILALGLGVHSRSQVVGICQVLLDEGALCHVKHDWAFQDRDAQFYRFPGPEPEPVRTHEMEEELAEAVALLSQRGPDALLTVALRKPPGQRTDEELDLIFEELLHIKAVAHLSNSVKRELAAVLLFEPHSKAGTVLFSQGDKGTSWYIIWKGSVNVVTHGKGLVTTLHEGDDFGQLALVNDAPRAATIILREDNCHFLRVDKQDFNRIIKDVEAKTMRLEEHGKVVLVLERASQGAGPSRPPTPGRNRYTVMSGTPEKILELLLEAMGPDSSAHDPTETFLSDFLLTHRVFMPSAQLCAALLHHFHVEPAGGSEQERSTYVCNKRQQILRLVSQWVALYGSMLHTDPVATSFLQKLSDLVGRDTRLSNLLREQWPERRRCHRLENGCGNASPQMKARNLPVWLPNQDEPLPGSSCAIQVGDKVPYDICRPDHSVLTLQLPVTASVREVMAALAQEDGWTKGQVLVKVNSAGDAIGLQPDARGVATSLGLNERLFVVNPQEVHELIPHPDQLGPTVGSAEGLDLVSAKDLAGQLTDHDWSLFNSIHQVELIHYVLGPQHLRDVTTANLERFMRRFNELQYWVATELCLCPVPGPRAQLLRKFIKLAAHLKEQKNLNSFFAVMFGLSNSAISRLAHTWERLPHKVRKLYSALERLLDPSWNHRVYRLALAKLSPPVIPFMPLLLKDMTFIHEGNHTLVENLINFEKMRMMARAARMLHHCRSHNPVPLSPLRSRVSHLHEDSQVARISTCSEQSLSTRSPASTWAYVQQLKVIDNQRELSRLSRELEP

Assay [13] can be described thus: NCATS anti-infectives library activity on the primary C. elegans qHTS viability assay (AID 1745855; calls by dose curve). In outline:
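Viability read-out is GFP fluorescence of PE254-GFP-FLuc C. elegans, measured by laser cytometry (488 nm) at day 0, 3 and 7. Ten L1 worms per well were incubated 7 days at 21 °C with compounds and bacterial capsules in S medium.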

Several values for one entry are separate records, joined by “and”; a condition that tells them apart may be missing. Identical values can stand only once. Results filed as inconclusive are left out. A structure can be active in one record and inactive in another. Activity calls are given as the source filed them. Unless noted, the call rests on the fitted dose curve; in most records, active means well fitted curve in the direction sought with a large enough effect; inconclusive means small, poorly fitted or top-dose-only effect, or another doubt; inactive means no such curve, though single readings can be large; an effect the other way counts as inactive or inconclusive.

Cytochrome P450 2D6 (Homo sapiens), sequence (P10635 whole entry, looked up): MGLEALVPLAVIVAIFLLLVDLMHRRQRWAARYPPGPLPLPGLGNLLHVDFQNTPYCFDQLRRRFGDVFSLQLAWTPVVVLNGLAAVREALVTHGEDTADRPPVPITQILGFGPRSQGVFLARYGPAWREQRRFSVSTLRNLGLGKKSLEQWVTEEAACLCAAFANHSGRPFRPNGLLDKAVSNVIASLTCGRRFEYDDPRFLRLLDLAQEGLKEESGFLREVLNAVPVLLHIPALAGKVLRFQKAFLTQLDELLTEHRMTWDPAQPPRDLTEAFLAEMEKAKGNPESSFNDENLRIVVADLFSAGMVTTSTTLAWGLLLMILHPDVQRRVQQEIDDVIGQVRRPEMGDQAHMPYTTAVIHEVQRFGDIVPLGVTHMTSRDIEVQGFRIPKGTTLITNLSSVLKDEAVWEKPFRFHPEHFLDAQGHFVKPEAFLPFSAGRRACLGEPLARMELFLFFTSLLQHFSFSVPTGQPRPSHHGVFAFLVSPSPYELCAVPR
Cytochrome P450 2C9 (Homo sapiens), sequence (P11712 whole entry, looked up): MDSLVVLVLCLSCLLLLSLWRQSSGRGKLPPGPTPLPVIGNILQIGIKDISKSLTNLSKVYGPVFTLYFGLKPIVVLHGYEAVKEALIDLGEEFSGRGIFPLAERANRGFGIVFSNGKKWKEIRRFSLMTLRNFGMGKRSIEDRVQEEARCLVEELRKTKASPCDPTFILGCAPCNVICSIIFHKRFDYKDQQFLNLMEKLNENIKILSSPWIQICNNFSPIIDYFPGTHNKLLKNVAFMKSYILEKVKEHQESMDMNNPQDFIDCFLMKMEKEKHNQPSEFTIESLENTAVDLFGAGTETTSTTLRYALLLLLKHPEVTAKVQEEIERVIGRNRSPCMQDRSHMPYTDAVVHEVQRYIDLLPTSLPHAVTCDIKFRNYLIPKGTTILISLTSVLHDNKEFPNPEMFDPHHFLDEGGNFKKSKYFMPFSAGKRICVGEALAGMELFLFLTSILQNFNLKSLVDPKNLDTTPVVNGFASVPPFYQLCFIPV
Papain (Carica papaya), sequence (P00784 whole entry, looked up): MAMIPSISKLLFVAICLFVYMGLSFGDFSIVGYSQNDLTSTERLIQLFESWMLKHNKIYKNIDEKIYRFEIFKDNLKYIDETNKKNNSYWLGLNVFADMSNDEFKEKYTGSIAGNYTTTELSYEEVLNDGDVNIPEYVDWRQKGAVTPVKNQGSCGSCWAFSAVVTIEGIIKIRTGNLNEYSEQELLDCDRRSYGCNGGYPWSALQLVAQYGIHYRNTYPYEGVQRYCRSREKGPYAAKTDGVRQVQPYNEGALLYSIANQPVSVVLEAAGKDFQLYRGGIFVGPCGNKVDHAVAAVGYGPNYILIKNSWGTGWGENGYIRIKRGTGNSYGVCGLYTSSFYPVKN

`C[C@@H]1C[C@H]2[C@@H]3C[C@H](F)C4=CC(=O)C(Cl)=C[C@]4(C)[C@@]3(F)[C@@H](O)C[C@]2(C)[C@@]1(O)C(=O)CO`: the Potency entry in [1] is “inactive”.

For the compound `C=C1C[C@H]2[C@@H]3C=C(C)C4=CC(=O)CC[C@]4(C)[C@H]3CC[C@]2(C)[C@@]1(OC(C)=O)C(C)=O`, the Potency entry in [2] is “inactive”. In addition, the Potency was 23.7 µM (active) in [3] and 4.22 µM (active) in assay [4].

As for `CNCC[C@@H](Oc1ccccc1C)c1ccccc1`, the Potency result in [1] was “inactive”.

With `COC(=O)[C@@H]1CC2=CC(=O)CC[C@]2(C)[C@@]23O[C@@H]2C[C@@]2(C)[C@@H](CC[C@@]24CCC(=O)O4)[C@H]13`, the Potency result in [1], in assay [3] and in assay [4] was “inactive” throughout.

For the compound `CC(=O)OCC(=O)NCCCOc1cccc(CN2CCCCC2)c1`, the Potency entry in assay [1], in [3] and in assay [4] was “inactive” throughout.

As to `CCC(NC(C)C)C(O)c1ccc(O)c(O)c1` (stereo unspecified), the Potency in [1] is 15.1 µM (active). Moreover, the Potency result in the assay with Papain (Carica papaya) was “inactive”.

In the case of `COc1ccc(/C=C/C(=O)c2ccc(OC)cc2OC)cc1`, the Potency in assay [1] was 4.36 µM (active); in assay [3], 11.9 µM (active); in assay [4], 10.6 µM (active); in assay [7] it was 15.6 µM (active) and inactive. Besides, the outcome in assay [5] and in assay [8] was inactive. The Potency entry in assay [6] and in [9] was “inactive” in each case.

Take `CCOC(=O)COc1ccc2c(C)c(CCN(CC)CC)c(=O)oc2c1Cl`: the call in [10] was inactive. The Potency entry in assay [1], in assay [3] and in assay [4] was “inactive” in each case.

Regarding `O=C(O)CCCCC(=O)O`, the Potency result in assay [1], in assay [3] and in assay [4] was “inactive” in each case.

Consider `CC(C)NC[C@@H](O)COc1cccc2ccccc12`, for which the Potency entry in assay [1] was “inactive”.

Regarding `CCCCC(=O)O[C@]1(C(=O)CO)CC[C@H]2[C@@H]3CCC4=CC(=O)CC[C@]4(C)[C@H]3[C@@H](O)C[C@@]21C`, in assay [2], the Potency result is “inactive”. Besides, the Potency in assay [4] was 0.106 µM (active).

Regarding `CC(=O)[C@H]1CC[C@H]2[C@@H]3C[C@H](C)C4=CC(=O)CC[C@]4(C)[C@H]3[C@@H](O)C[C@]12C`, in [1], the Potency is 0.86 µM (active).

Turning to `CCOC(=O)/C=C(C)/C=C/C=C(C)/C=C/c1c(C)cc(OC)c(C)c1C`, the Potency in assay [1] was 7.76 µM (active).

For `O=C(N/N=C/c1ccccc1O)c1ccncc1`, the values for the Potency in assay [1], in assay [3] and in [4] were 4.36 µM (active), 6.68 µM (active) and 23.7 µM (active), respectively.

As to `CCN(CC)CCOc1ccc(C(O)(Cc2ccc(Cl)cc2)c2ccc(C)cc2)cc1` (stereo unspecified), the Potency is 0.617 µM (active) in assay [2], 5.31 µM (active) in [3] and 2.66 µM (active) in [4].

For the compound `COc1ccc(OC)c(C(O)CNC(=O)CN)c1` (stereo unspecified), the Potency entry in assay [2], in [3] and in assay [4] was “inactive” in each case.

As to `C=C1C(=C/C=C2\CCC[C@]3(C)[C@@H]([C@H](C)/C=C/[C@@H](O)C4CC4)CC[C@@H]23)C[C@@H](O)C[C@@H]1O`, the results for the Potency in [2], in assay [3] and in assay [4] were 24.5 µM (active), 15 µM (active) and 16.8 µM (active), respectively. Besides, the Potency entry in assay [11] was “inactive”.

For the compound `CN1CCN(CCCN2c3ccccc3Sc3ccc(S(=O)(=O)N(C)C)cc32)CC1`, the Potency in assay [2] is 11 µM (active); in assay [4], 21.1 µM (active).

As for `Cc1cccn2c(=O)c(-c3nnn[nH]3)cnc12`, the Potency entry in [1], in assay [3] and in assay [4] was “inactive” in each case.

With `COc1cc2c(cc1OC)[C@@H]1CC(=O)[C@@H](CC(C)C)CN1CC2`, the Potency in assay [1] is 15.5 µM (active). Besides, the Potency result in [3] and in assay [4] was “inactive” each time.

Consider `Oc1ccc(O)cc1`, for which the Potency result (in assay [1]; in the assay with Papain (Carica papaya)) was “inactive” each time. Besides, the Potency is 11.9 µM (active) in assay [3] and 15 µM (active) in [4].

Consider `CC(C)(C)NC(=O)[C@@H]1CN(Cc2cccnc2)CCN1C[C@@H](O)C[C@@H](Cc1ccccc1)C(=O)N[C@H]1c2ccccc2C[C@H]1O`, for which the Potency entry in assay [1], in [3], in [4] and in [11] was “inactive” in each case.

For the compound `C#C[C@]1(O)CC[C@H]2[C@@H]3CCC4=CC(=O)CC[C@@H]4[C@H]3CC[C@@]21C`, the Potency in [4] is 26.6 µM (active).

Consider `O=C1OC(c2ccc(O)cc2)(c2ccc(O)cc2)c2ccccc21`, for which the Potency result in assay [12] and in [6] was “inactive” throughout. Further, the call in [5] was inactive. In assay [7], the Potency was 24.8 µM (active) and 27.8 µM (active).

Take `CN(C)/N=N/c1nc[nH]c1C(N)=O`: the Potency result in assay [3] and in assay [4] was “inactive” each time.

`COc1cc(-c2ccc(=O)[nH]n2)ccc1OC(F)F`: the Potency result in [3] and in [4] was “inactive” throughout.

For `C1CCc2nnnn2CC1`, the Potency entry with Papain (Carica papaya) is “inactive”.

As for `CC(Cc1ccccc1)(NC(=O)CN)c1ccccc1` (stereo unspecified), the Potency entry in assay [3] and in assay [4] was “inactive” each time.

As to `CC(CCc1ccccc1)NCC(O)c1ccc(O)c(C(N)=O)c1` (stereo unspecified), the Potency entry (with Papain (Carica papaya); in assay [3]; in assay [4]) was “inactive” each time.

For `O=C(O)c1cc2cc(Cc3cccnc3)ccc2o1`, in the assay with Papain (Carica papaya), the Potency result is “inactive”.

With `CCCCCCCCCCCCCCCCOP(=O)([O-])OCC[N+](C)(C)C`, the Potency result in [1] was “inactive”. In addition, the figures for the Potency in assay [3] and in assay [4] were 10.6 µM (active) and 11.9 µM (active), respectively. For the same compound, the activity change, negative = cytotoxicity in assay [11] is -18.3% [at 8.35 µM] (inactive). Also, in assay [13], the outcome was “inactive [at 8.33 µM]”.

On to `CN1C2CCC1CC(OC(=O)c1c[nH]c3ccccc13)C2` (stereo unspecified), for which the Potency entry in the assay with Papain (Carica papaya) was “inactive”.

As to `Nc1cc(Cl)c(NC2=NCCN2)c(Cl)c1`, the Potency result in the assay with Papain (Carica papaya) was “inactive”.

As for `CC(C)COC(=O)OCN1C(=O)CN(CCN2CC(=O)N(COC(=O)OCC(C)C)C(=O)C2)CC1=O`, the Potency entry with Papain (Carica papaya) was “inactive”.
